Results on two molecules are retold here after PubChem BioAssay AID602197 (NMMLSC, 2012).

The nature of this experiment: V-ATPase regulators in yeast, one dose – S. cerevisiae, pH-sensitive GFP, second cherry-pick, confirmation (AID 602197).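 Note: plate controls were vehicle wells for no effect and positive control wells for full effect.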 The note with it: S. cerevisiae pHLuorin cytosolic pH, V-ATPase proton transport; at 10 µM; stronger effect = higher value.

This is one part of the list. Unmarked numbers belong to inactive results. Cut-off read from the data, not from the text of the source: active = response above about 24%; inactive = the rest.

With `Cc1ccccc1N1C(=O)NC(=O)/C(=C\c2cc(C)n(C)c2C)C1=O`, the response is 1.24%.

As to `CC(=O)Nc1ccc(C(=O)C(Cc2ccccc2)N(C)C)cc1` (configuration not stated), the response is 2.66%.
